Assay outcomes: PubChem BioAssay, National Center for Advancing Translational Sciences (NCATS)
Only some compounds are listed: those with a hit (about 7.3% of all), similar ones and a draw of the others.
KinaseGlo FLuc = counter-screen: inhibitors of Kinase-Glo firefly luciferase. Kinase-Glo luciferase, ATP luminescence, 8 min. Potency, µM (titrated, usually from 38.3 µM), inactives show at the highest dose activity change, negative = inhibition, hits mostly inhibitors. hit rate 0.28% among 200,000; further: on the % scale 0 is the no-effect control and ±100 the full control effect; nearly all actives have a fitted effect of over 60% in size
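Inhibition of Kinase-Glo luciferase light generation was assessed at 10 uM ATP in pH 7.2 imidazole buffer, with luminescence measured after eight minutes at ambient temperature.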
FLuc counter = firefly luciferase modulation, counter-screen for miR-21 project. P08659. purified FLuc, Km substrates, luminescence inhibition. Potency, µM (highest dose often 57.5 µM), for the others: top-dose activity change, negative = inhibition, hits mostly inhibitors. hit rate 6.9% among 360,000. AID 588342;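 further: plate controls were vehicle for no effect and reference inhibitor for full effect; nearly all actives have a fitted effect of over 55% in size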
Target sequence (P08659 whole entry, looked up): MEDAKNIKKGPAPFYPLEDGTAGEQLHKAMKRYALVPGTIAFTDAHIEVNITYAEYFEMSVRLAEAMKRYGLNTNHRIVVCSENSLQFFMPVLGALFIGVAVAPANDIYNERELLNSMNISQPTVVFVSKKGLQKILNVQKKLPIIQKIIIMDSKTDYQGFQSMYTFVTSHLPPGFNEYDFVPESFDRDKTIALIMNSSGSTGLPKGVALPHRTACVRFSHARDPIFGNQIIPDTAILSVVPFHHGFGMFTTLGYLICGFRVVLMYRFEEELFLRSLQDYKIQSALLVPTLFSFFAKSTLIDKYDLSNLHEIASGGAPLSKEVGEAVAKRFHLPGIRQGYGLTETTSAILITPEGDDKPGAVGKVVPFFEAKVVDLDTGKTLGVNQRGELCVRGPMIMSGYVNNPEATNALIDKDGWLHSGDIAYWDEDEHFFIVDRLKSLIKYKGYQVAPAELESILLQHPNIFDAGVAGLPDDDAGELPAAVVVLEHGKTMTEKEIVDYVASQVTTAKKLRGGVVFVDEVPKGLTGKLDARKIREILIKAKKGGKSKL
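Purified P. pyralis luciferase (10nM final) with 10uM D-luciferin and 10uM ATP (Km levels) in 50mM Tris acetate pH 7.5, 10mM Mg acetate, 0.01% Tween-20, 0.05% BSA; qHTS 6-point titration, ~60 µM downward; luminescence read.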
NPC1 promoter act = activators of NPC1 promoter. AID 485313. Potency, µM (series often up to 9.22 µM), for the others: top-dose activation, most hits filed as activators. hit rate 2.4% among 320,000. Huh7 NPC1 promoter luciferase reporter, 24 h; further: % of control where 0% means no effect; nearly all actives have a fitted effect of over 60% in size
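NPC1 promoter–luciferase Huh7 cells; 24 h compound; luminescence.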
SMN2 splice enh = SMN2 splice variant enhancement | HEK293 SMN2-luciferase splicing reporter, luminescence, 30-36 h | Potency, µM (titrated, usually from 46.1 µM), for inactives: at the top dose activity change, positive = activation, usual class: activators | hit rate 2.8% among 210,000; further: % of control where 0% means no effect; nearly all actives have a fitted effect of over 55% in size
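HEK293 cells carry an SMN2 minigene-luciferase reporter in which exon 7 inclusion puts luciferase in frame. Cells were seeded at 2000 cells/well, attached for 10-12 hours, then exposed to compounds for 30-36 hours at 37C before ONE-Glo luminescence.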
ELG1 genotox = genotoxicity induction in ELG1-luciferase HEK293T cells. HEK293T ELG1-luciferase reporter, luminescence, 16 h. AID 504466. hit rate 1.3% among 330,000. Potency, µM (highest dose often 46 µM), for the others: at the top dose activity change, positive = activation, usual class: activators; further: % of control where 0% means no effect; nearly all actives have a fitted effect of over 60% in size
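Screening used a luciferase reporter fused to human ELG1 in HEK293T cells. Luminescence was read on a CCD plate imager after 16 hr exposure and 30 min ONE-Glo incubation.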
Rab9 prom act = activates the Rab9 promoter; Huh7 Rab9 promoter-luciferase reporter, luminescence, 24 h; hit rate 2.8% among 320,000; Potency, µM (top dose mostly 9.22 µM), for the others: top-dose activation, negative = inhibition, hits mostly activators; further: % of control where 0% means no effect; nearly all actives have a fitted effect of over 60% in size
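Cell-based reporter: Huh7 stable for Rab9 promoter-driven luciferase, plated in reduced-serum medium with 10% FBS at 1500 cells/well, compound-treated 24 h at 37 °C, luminescence read after 10 min reagent.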
* marks the source's active call; other numbers are inactive results; ? = inconclusive; . = no result given. The call rests on the fitted dose curve; in most records, active means well fitted curve in the direction sought with a large enough effect; inconclusive means small, poorly fitted or top-dose-only effect, or another doubt; inactive means no such curve, though single readings can be large; an effect the other way counts as inactive or inconclusive. Potency means the concentration at half of the fitted maximal effect.

SMILES	KinaseGlo FLuc	FLuc counter	NPC1 promoter act	SMN2 splice enh	ELG1 genotox	Rab9 prom act
CCOc1cc2sc(N3CCC(C(=O)NCCCN4CCCC4=O)CC3)nc2cc1Br	.	15µM*	15%	.	-3%	1%
Cc1ccc2nc(SCc3nc4ccccc4c(=O)[nH]3)[nH]c2c1	-2%	9.5µM*	?	22µM*	18%	2.8µM*
Cc1ccc(N(CC(=O)Nc2ccc3c(c2)OCCO3)S(C)(=O)=O)cc1	3%	19µM*	?	.	13%	?
COc1ccc(-c2noc(-c3cc4ccccc4oc3=O)n2)cc1	-6%	-13%	7%	15%	-2%	4%
COc1cccc(/C=C/C(=O)OCC(=O)NCc2ccco2)c1OC	1%	-15%	1%	19%	3%	1%
Nc1c2c(nc3ccc(Br)cc13)N(Cc1ccccc1)CC2	2%	17µM*	0%	-16%	-2%	0%
C=CCNC(=O)C1CCN(c2nc(C)cc(-c3ccccc3)n2)CC1	1%	19µM*	3.5µM*	8.9µM*	?	3.5µM*
CCC(C(=O)Nc1cc(F)ccc1F)n1nc(-c2cc(C)ccc2C)ccc1=O (stereo not drawn)	.	-15%	.	8%	.	.
CC(C)Cc1nn2c(=O)cc(COC(=O)c3ccc4c(c3)OCO4)nc2s1	.	-9%	.	.	.	.
CCN(CC)c1ccc(NC2=C(Cl)C(=O)c3ccccc3C2=O)cc1	?	12µM*	-38%	-109%	2.9µM*	-35%
COc1ccccc1/C=C/C(=O)c1ccc(NC(C)=O)cc1	-2%	15µM*	8%	.	-1%	0%
CCN(CC)c1ccc(/C=N/NC(=O)c2ccccn2)cc1	.	2.4µM*	0.45µM*	.	?	0.71µM*
CC(C)(C)c1ccc(C(=O)CS(=O)(=O)c2ccccc2)cc1	-1%	2.1µM*	1.4µM*	3%	?	0.89µM*
Cc1ccc(C(=O)O/N=C/c2c(N3CCOCC3)n(C)c3ccccc23)cc1	2%	6µM*	-17%	-47%	-13%	-39%
O=C(Cn1cnc2c(NCc3ccccc3)ncnc21)NCC1CCCO1 (stereo not drawn)	.	.	.	.	-2%	.
C[C@@H](O)CCC[C@H](O)/C=C/[C@@H]1[C@@H](C/C=C\CCCC(=O)O)[C@@H](O)C[C@H]1O	0%	.	.	12%	.	.
Cc1ccccc1-c1nc2cc(N)ccc2o1	-11%	2.4µM*	0.89µM*	6.3µM*	?	0.35µM*
CCOc1ccc(NC(=O)NCCCSC2CCCCC2)cc1	0%	6%	-2%	-9%	-2%	1%
Cc1ccccc1Cn1ccc(-c2ccc3c(c2)OCO3)n1	-1%	15µM*	?	5%	-1%	29%
CN(Cc1cccs1)C(=O)CCCc1c[nH]c2ccccc12	-2%	27µM*	23%	?	?	3.2µM*
Cc1ccc(N=Cc2ccc(N(C)C)cc2)cc1	-2%	?	1%	-7%	0%	-2%
N#CC(C(=O)OCc1ccccc1)c1nc2ccccc2nc1N1CCOCC1 (stereo not drawn)	0%	3%	2%	-14%	-8%	-5%
COc1ccc(CN2C(=O)c3cccnc3C2=O)cc1S(=O)(=O)N1CCCCC1	.	0%	-3%	.	4%	-7%
CC(Cc1ccccc1)NC(=O)c1cc2ccccc2o1 (stereo not drawn)	.	?	3.2µM*	.	?	2.5µM*
O=C(Nc1ccccc1)N1CCc2ccccc2C1	-13%	21µM*	?	14µM*	15%	4µM*
SMILES	KinaseGlo FLuc	FLuc counter	NPC1 promoter act	SMN2 splice enh	ELG1 genotox	Rab9 prom act
O=C(c1cc2ccccc2oc1=O)N(Cc1ccco1)C1CCS(=O)(=O)C1 (stereo not drawn)	8%	15µM*	?	-7%	18µM*	?
CC(C)OC(=O)CSc1nc2c(cc1C#N)CCCCC2	0%	-2%	?	?	12%	?
Cc1ccn2c(Nc3ccc4c(c3)OCO4)c(-c3ccco3)nc2c1	.	6µM*	.	15%	.	.
COc1ccc(CC(=O)c2ccc(O)cc2O)cc1	-4%	?	?	-83%	?	?
CCC(C)(C)NC(=O)c1cc(S(=O)(=O)N2CCc3ccccc32)cn1C	.	1%	-7%	.	1%	-9%
COc1ccc2c(c1)OCc1c-2oc2cc(OC)ccc12	-2%	.	.	13µM*	.	.
COc1ccc(C(=O)Nc2cccc(-c3cn4ccsc4n3)c2)c(OC)c1	.	2.7µM*	.	.	.	.
COc1ccc(OC)c(NC(=O)c2oc(=O)c3ccccc3c2-c2ccccc2)c1	.	0%	.	.	.	.
CC(=O)Nc1cccc(-c2csc(Nc3ccc(C)cn3)n2)c1	-1%	0.43µM*	1µM*	2.2µM*	1.8µM*	0.89µM*
CC(=O)c1ccc(NC(=O)CCCN2C(=O)/C(=C/C(C)=C/c3ccccc3)SC2=S)cc1	2%	-4%	-3%	-20%	0%	5%
COc1ccccc1C(=O)NNC(=O)c1cccc([N+](=O)[O-])c1	3%	19µM*	11%	?	?	?
CCOCCOC(=O)C1=C(C)N(C)C(=O)NC1c1ccccc1Cl (stereo not drawn)	-3%	0%	-1%	-18%	-1%	2%
Cn1c(C(=O)NCCc2ccccc2)cc2c(=O)n3ccccc3nc21	.	-7%	.	.	.	.
COc1ccc(/C=C/C(=O)O/N=C(\N)c2cccnc2)cc1OC	.	-11%	1%	.	11%	3%
CC(C)(C)C(=O)NC(=S)Nc1ccccn1	1%	-4%	-1%	16%	6%	-2%
COc1ccc(N2CCN(C(=O)c3cc4c(s3)CCCCC4)CC2)cc1	.	17µM*	3%	.	0%	-1%
Cc1cc(C)c2c(N)c(C(=O)NN)sc2n1	.	-15%	1%	.	8%	-3%
O=C(NC1CC1)c1ccc(Cn2c(SCc3cccc(F)c3)nc3cccnc32)cc1	.	-16%	.	.	.	.
